{"source": "PubChem BioAssay AID720706", "about": "(Broad Institute, 2013)", "note": "Hit rate of the full screen: of about 350,000 compounds, about 5,500 (1.6%) were called active.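 Rule for the calls: active = significant combined selectivity score with lowered wild-type GFP, culture density cut under 30%, mutant RFP and density less affected; inactive = any of these conditions unmet.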 The list comes from a sample in which actives are over-represented; it also holds similar structures and randomly drawn compounds."}
{"assay": "reduced GFP signal of wild-type E. coli, primary screen, bacterial rRNA inhibitor project, GFP/RFP fluorescence, OD600, single point (AID 720706)", "settings": "E. coli WT GFP vs humanized-ribosome RFP mutants, 24 h; GFP signal change (wild-type ribosome): stronger effect = lower value, DMSO median 0, no signal -100; OD600 change: measured here: OD600 growth, DMSO median 0, no signal -100; RFP signal change: measured here: RFP humanized mutant strains, DMSO median 0, no signal -100, concentration not given here", "units": {"OD600 change": "%", "RFP signal change": "%"}}
{"smiles": "COc1ccccc1NC(=S)N1CCN(C(c2ccccc2)c2ccccc2)CC1", "GFP signal change (wild-type ribosome)": "5.66% (inactive)", "OD600 change": 0.74, "RFP signal change": -6.29}
{"smiles": "C[C@@H]1CN([C@@H](C)CO)C(=O)c2cc(NC(=O)CCCN(C)C)ccc2O[C@@H](C)CCCCO[C@H]1CN(C)C(=O)Nc1cccc2ccccc12", "GFP signal change (wild-type ribosome)": "-3.48% (inactive)", "OD600 change": -7.41, "RFP signal change": 4.52}
{"smiles": "CC(C)(C)c1ccc(S(=O)(=O)NCC2CCN(C(=O)C(=O)c3cc4ccccc4o3)CC2)cc1", "GFP signal change (wild-type ribosome)": "-0.31% (inactive)", "OD600 change": 0.126, "RFP signal change": 0.99}
{"smiles": "CC(=O)N1CCC(N(C(=O)Nc2ccc(Cl)cc2)C(C)C)CC1", "GFP signal change (wild-type ribosome)": "-25.5% (active)", "OD600 change": -18, "RFP signal change": -0.55}
{"smiles": "CN1CCN(C(=O)c2ccc(-c3ccc(Br)cc3)o2)CC1", "GFP signal change (wild-type ribosome)": "-5.31% (inactive)", "OD600 change": -1.78, "RFP signal change": 2.79}
{"smiles": "O=C(Nc1ccc(F)cc1)N1CCCC(c2nc3c(nnn3Cc3ccccc3Cl)c(=O)[nH]2)C1", "note": "(configuration not stated)", "GFP signal change (wild-type ribosome)": "5.54% (inactive)", "OD600 change": 16.4, "RFP signal change": 5.16}
{"smiles": "O=S(=O)(Cc1ccccc1)NCC[C@@H]1CC[C@@H](NS(=O)(=O)c2ccccc2)[C@@H](CO)O1", "GFP signal change (wild-type ribosome)": "-0.181% (inactive)", "OD600 change": 0.151, "RFP signal change": 1.58}
{"smiles": "CCCCn1c(-c2cccc(C)c2)nc2cc3[nH]c(=O)c(C(C)C)nc3cc21", "GFP signal change (wild-type ribosome)": "-29.5% (inactive)", "OD600 change": -62, "RFP signal change": 13.5}
{"smiles": "CCCN(C)C[C@H]1OCCCC[C@H](C)Oc2ccc(NS(=O)(=O)c3ccc(C)cc3)cc2C(=O)N([C@@H](C)CO)C[C@H]1C", "GFP signal change (wild-type ribosome)": "-0.746% (inactive)", "OD600 change": -1.7, "RFP signal change": -0.147}
{"smiles": "Cc1cccc(N=Nc2c(O)[nH]c3ccc(F)cc23)c1", "GFP signal change (wild-type ribosome)": "-28.8% (active)", "OD600 change": 13.6, "RFP signal change": 8.49}
{"smiles": "CCC(O)C1CCN(Cc2cn(-c3ccc(OC)cc3)nc2-c2cccc(F)c2)CC1", "note": "(configuration not stated)", "GFP signal change (wild-type ribosome)": "-12.5% (inactive)", "OD600 change": -11, "RFP signal change": 3.52}
{"smiles": "C=CCN(c1ccccc1C(=O)NCC(=O)OCC)S(=O)(=O)c1ccc(C)cc1", "GFP signal change (wild-type ribosome)": "5.68% (inactive)", "OD600 change": -1.3, "RFP signal change": 1.08}
{"smiles": "COc1ccc(C(=O)COC(=O)c2c(C)noc2C)cc1Cl", "GFP signal change (wild-type ribosome)": "0.365% (inactive)", "OD600 change": -1.69, "RFP signal change": 4.01}
{"smiles": "COc1cc(/C=C/C(=O)OCC(=O)c2ccccc2)cc(OC)c1OC", "GFP signal change (wild-type ribosome)": "-32.8% (inactive)", "OD600 change": -28.1, "RFP signal change": -5.92}
{"smiles": "CO[C@@H](CN(C)C(=O)c1cnccn1)[C@H](C)CN([C@H](C)CO)S(=O)(=O)c1ccc(C)cc1", "GFP signal change (wild-type ribosome)": "1.87% (inactive)", "OD600 change": 2.69, "RFP signal change": -1.48}
{"smiles": "COc1ccc(NC(=O)N(C)C[C@H]2Oc3ccc(NC(=O)Nc4ccc5c(c4)OCO5)cc3C(=O)N([C@H](C)CO)C[C@H]2C)cc1", "GFP signal change (wild-type ribosome)": "0.515% (inactive)", "OD600 change": 4.81, "RFP signal change": 0.195}
{"smiles": "Cc1cc([N+](=O)[O-])ccc1NS(=O)(=O)c1ccccc1", "GFP signal change (wild-type ribosome)": "-10.6% (inactive)", "OD600 change": -35.5, "RFP signal change": -7.16}
{"smiles": "COCC#Cc1ccc2c(c1)O[C@H](CN(C)C(=O)CC1CC1)[C@@H](C)CN([C@@H](C)CO)S2(=O)=O", "GFP signal change (wild-type ribosome)": "1.22% (inactive)", "OD600 change": 3.88, "RFP signal change": -1.84}
{"smiles": "COc1ccc(NS(=O)(=O)c2ccc(Oc3c(C#N)cccc3C#N)cc2)cc1", "GFP signal change (wild-type ribosome)": "-33% (active)", "OD600 change": -6.7, "RFP signal change": -3.93}
{"smiles": "COc1ccc2oc(C(=O)NCC(Cc3ccccc3)N(C)C)c(C)c2c1", "note": "(configuration not stated)", "GFP signal change (wild-type ribosome)": "0.609% (inactive)", "OD600 change": -7.21, "RFP signal change": 3.26}
{"smiles": "COc1ccc(S(=O)(=O)N(C)C[C@@H]2OCCCC[C@@H](C)Oc3ccc(NS(C)(=O)=O)cc3C(=O)N([C@H](C)CO)C[C@@H]2C)cc1", "GFP signal change (wild-type ribosome)": "2.26% (inactive)", "OD600 change": 6.89, "RFP signal change": -2.21}
{"smiles": "COCC#Cc1ccc([C@@H]2[C@@H](CO)N3C(=O)CN(C(=O)Nc4cc(F)ccc4F)C[C@@H]23)cc1", "GFP signal change (wild-type ribosome)": "-10.5% (inactive)", "OD600 change": -5.07, "RFP signal change": 3.1}
{"smiles": "CCN1C(=O)/C(=C2\\SC(N3CCCCC3)=NC2=O)c2ccccc21", "GFP signal change (wild-type ribosome)": "-24% (active)", "OD600 change": 0.66, "RFP signal change": -4.52}
{"smiles": "COC(=O)C1=C(C)N(Cc2cccc(C(F)(F)F)c2)C(=NCc2ccccc2)NC1c1ccc(Cl)cc1", "note": "(configuration not stated)", "GFP signal change (wild-type ribosome)": "-51.5% (inactive)", "OD600 change": -79.1, "RFP signal change": -15.9}
{"smiles": "CC[C@H](NC(=O)[C@H](Cc1ccccc1)NC(=O)[C@H]1O[C@@H](n2cnc3c(=O)[nH]c(N)nc32)[C@H](O)[C@@H]1O)c1ccccc1", "GFP signal change (wild-type ribosome)": "13.7% (inactive)", "OD600 change": 14.1, "RFP signal change": 2.61}
{"smiles": "O=C(OCC(=O)c1cccs1)c1ccc([N+](=O)[O-])o1", "GFP signal change (wild-type ribosome)": "9.6% (inactive)", "OD600 change": 5.51, "RFP signal change": 1.76}
{"smiles": "CNC(=O)C[C@H]1CC[C@H]2[C@H](COc3ccc(NC(=O)Nc4ccc(F)cc4)cc3C(=O)N2C)O1", "GFP signal change (wild-type ribosome)": "1.92% (inactive)", "OD600 change": 1.94, "RFP signal change": -3.24}
{"smiles": "O=C(CCC(=O)c1cccs1)Nc1nc2ccccc2s1", "GFP signal change (wild-type ribosome)": "-21.4% (active)", "OD600 change": -16.4, "RFP signal change": -0.615}
{"smiles": "COc1ccc(/C=C2/CCCc3ccccc3C2=O)cc1", "GFP signal change (wild-type ribosome)": "-37.4% (inactive)", "OD600 change": -62.5, "RFP signal change": -10.8}
{"smiles": "CC(C)NC(=O)Nc1cccc2c1O[C@H](CN(C)Cc1ccccc1)[C@H](C)CN([C@H](C)CO)C2=O", "GFP signal change (wild-type ribosome)": "3.96% (inactive)", "OD600 change": 10.7, "RFP signal change": -0.787}
